G9a inh = G9a (human) methyltransferase inhibition. Q96KQ7. G9a H3K9 monomethylation, AlphaScreen, 2 h. Potency, µM (top dose mostly 102 µM), without a hit: at the top dose activity, negative = inhibition, hits mostly inhibitors. 8.8% of 350,000 active; further: on the % scale 0 is the no-effect control and ±100 the full control effect; nearly all actives have a fitted effect of over 75% in size
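Chemiluminescent proximity detection of H3K9 monomethylation, read after 10 min bead incubation in the dark. Reaction: 20 nM G9a, 500 nM biotin-H3K9 peptide, 20 uM SAM cofactor, 2 h, room temperature, following 15 min enzyme-compound preincubation.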
L3MBTL1 block = inhibitors of human L3MBTL1. AlphaScreen L3MBTL1–H3K9me1 peptide binding. Potency, µM (highest dose often 57.1 µM), without a hit: at the highest dose activity, negative = inhibition, most hits filed as inhibitors. 0.66% of 230,000 active. AID 485360; further: on the % scale 0 is the no-effect control and ±100 the full control effect; nearly all actives have a fitted effect of over 60% in size
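AlphaScreen proximity signal between nickel-chelate acceptor and streptavidin donor beads (final 10 ug/mL) reports binding of 50 nM L3MBTL1 to 75 nM biotin-H3 K9me1 peptide; complex incubated with compounds 30 min at room temperature; cefsulodin titration as control.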
Sfp PPTase inh = inhibitors of Bacillus subtilis Sfp phosphopantetheinyl transferase; Biochemical Sfp PPTase activity, qHTS; Potency, µM, for the others: largest response in the series, negative = inhibition, most hits filed as inhibitors; 3.5% of 310,000 active;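 further: the enzyme is Sfp with the accession as filed and its product quenches rhodamine fluorescence; 0% = enzyme reaction without inhibitor and -100% = no enzyme wells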
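Sfp 15 nM + cpd, 15 min RT; start w/ rhodamine-CoA 5 uM, BHQ-2-YbbR 12.5 uM (final); 50 mM Hepes pH 7.6, 10 mM MgCl2, 0.01% NP-40, 0.01% BSA; read 525/598 nm at 0 and 30 min.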
JMJD2A Tudor = blocks the human JMJD2A Tudor domain; Potency, µM (top dose mostly 114 µM), without a hit: at the top dose activity change, negative = inhibition, hits mostly inhibitors; AlphaScreen JMJD2A-Tudor / H3K4me3 peptide binding; O75164; AID 504339; 4.4% of 390,000 active; further: on the % scale 0 is the no-effect control and ±100 the full control effect; nearly all actives have a fitted effect of over 50% in size
Target sequence (O75164 whole entry, looked up, the tested form may be a part): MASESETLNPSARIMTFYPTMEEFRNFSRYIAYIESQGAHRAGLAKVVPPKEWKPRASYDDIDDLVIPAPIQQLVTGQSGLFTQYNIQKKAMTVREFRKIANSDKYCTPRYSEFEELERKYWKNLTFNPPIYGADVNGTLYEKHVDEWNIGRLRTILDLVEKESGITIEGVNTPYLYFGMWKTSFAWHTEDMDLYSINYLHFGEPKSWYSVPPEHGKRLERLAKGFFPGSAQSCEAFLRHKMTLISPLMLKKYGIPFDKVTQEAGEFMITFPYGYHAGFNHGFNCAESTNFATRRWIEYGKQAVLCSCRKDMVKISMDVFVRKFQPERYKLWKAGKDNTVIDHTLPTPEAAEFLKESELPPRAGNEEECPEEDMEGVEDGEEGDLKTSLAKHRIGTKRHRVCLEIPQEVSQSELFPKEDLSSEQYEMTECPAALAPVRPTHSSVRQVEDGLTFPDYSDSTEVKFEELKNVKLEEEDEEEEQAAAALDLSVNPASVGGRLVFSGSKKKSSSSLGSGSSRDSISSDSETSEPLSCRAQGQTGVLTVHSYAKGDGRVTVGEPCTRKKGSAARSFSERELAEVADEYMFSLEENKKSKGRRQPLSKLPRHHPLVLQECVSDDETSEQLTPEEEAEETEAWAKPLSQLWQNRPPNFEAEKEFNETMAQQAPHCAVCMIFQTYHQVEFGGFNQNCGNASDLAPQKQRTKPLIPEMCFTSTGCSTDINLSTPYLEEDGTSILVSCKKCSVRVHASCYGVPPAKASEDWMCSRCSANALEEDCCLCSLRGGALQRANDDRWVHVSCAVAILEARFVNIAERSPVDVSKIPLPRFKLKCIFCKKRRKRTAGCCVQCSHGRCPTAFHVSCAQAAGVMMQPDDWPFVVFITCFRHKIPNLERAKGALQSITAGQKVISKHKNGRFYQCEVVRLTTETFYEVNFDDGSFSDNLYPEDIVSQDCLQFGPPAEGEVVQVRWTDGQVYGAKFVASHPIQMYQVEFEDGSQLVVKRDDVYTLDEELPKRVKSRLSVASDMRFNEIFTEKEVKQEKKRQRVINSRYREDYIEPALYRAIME
BAZ2B inh = inhibitors of human BAZ2B bromodomain | Q9UIF8 | AlphaScreen BAZ2B-H3K14Ac peptide displacement | Potency, µM (highest dose often 114 µM), without a hit: at the highest dose activity change, negative = inhibition, hits mostly inhibitors | 4.4% of 360,000 active | AID 504333; further: on the % scale 0 is the no-effect control and ±100 the full control effect; nearly all actives have a fitted effect of over 60% in size
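BAZ2B (50 nM) with biotin-H3(5-23)K14Ac peptide (50 nM) in PBS pH 7.4, 0.01% Tween-20, preformed 30 min, then compound 30 min at room temperature; top concentration 110uM. AlphaScreen streptavidin donor/nickel chelate acceptor beads (10 ug/mL final), 20 min dark, signal read.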
HP1b chromo inh = inhibitors of HP1-beta chromodomain binding to methylated histone tails. AlphaScreen HP1-beta / biotin-H3K9me3 peptide binding. Potency, µM (titrated, usually from 114 µM), inactives show top-dose activity change, negative = inhibition, most hits filed as inhibitors. 0.56% of 390,000 active. P83916; further: nearly all actives have a fitted effect of over 70% in size
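AlphaScreen: HP1-beta (50 nM) preformed 30 min with biotin-H3(1-18)K9me3 peptide (50 nM) in PBS pH 7.4, 0.01% Tween-20. Compound added for 30 min at RT, then streptavidin donor/nickel chelate acceptor beads (10 ug/mL) for 30 min.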
* marks the source's active call; other numbers are inactive results; ! = a repeat was not active; [ ] = another dose, or the depositor's remark. This is a sample that favours compounds with a hit; in the whole collection about 12% have one here. The call rests on the fitted dose curve; in most records, active means well fitted curve in the direction sought with a large enough effect; inconclusive means small, poorly fitted or top-dose-only effect, or another doubt; inactive means no such curve, though single readings can be large; an effect the other way counts as inactive or inconclusive. Potency means the concentration at half of the fitted maximal effect.

What do the screens show for `CC(C)N1CCN(C(=O)c2cccc(Cl)c2)CC1`?
G9a inh: 25µM*; L3MBTL1 block: 12%; Sfp PPTase inh: -16%; JMJD2A Tudor: 14µM*; BAZ2B inh: inconclusive; HP1b chromo inh: inconclusive

How did Nc1n[nH]c(N)c1N=Nc1ccccc1F do in these assays?
G9a inh: -8%; Sfp PPTase inh: 2%; JMJD2A Tudor: inconclusive; BAZ2B inh: inconclusive; HP1b chromo inh: 6%

Results for CC1OC(OC2C(CO)OC(OC3C(CO)OC(O)C(O)C3O)C(O)C2O)C(O)C(O)C1NC1C=C(CO)C(O)C(O)C1O (stereo not drawn) ?
G9a inh: -20%[2.33 µM]; Sfp PPTase inh: 4%

Results for CC12CCC(=O)N1C(C(=O)Nc1nc3c(F)cc(F)cc3s1)CS2 (stereo not drawn) ?
G9a inh: 45µM*; Sfp PPTase inh: -3%; JMJD2A Tudor: -21%; BAZ2B inh: -1%; HP1b chromo inh: 27%

How did Cc1cc(C)n(-c2nnc(NC34CC5CC(CC(C5)C3)C4)nn2)n1 do in these assays?
G9a inh: 22µM*; L3MBTL1 block: inconclusive; Sfp PPTase inh: 3%; JMJD2A Tudor: 25µM*; BAZ2B inh: 32µM*; HP1b chromo inh: inconclusive

What do the screens show for `Cc1onc(-c2ccccc2)c1-c1ccc(S(N)(=O)=O)cc1`?
G9a inh: -27%[2.33 µM]; Sfp PPTase inh: 9%; JMJD2A Tudor: -2%; BAZ2B inh: -4%; HP1b chromo inh: 54%

What do the screens show for `COc1ccccc1OCCCCOc1ccccc1C(C)=O`?
G9a inh: inconclusive; L3MBTL1 block: 23%; Sfp PPTase inh: -3%; JMJD2A Tudor: 40%; BAZ2B inh: 24%; HP1b chromo inh: 98%

Results for Cc1[nH]c2ccc(F)cc2c1CCN(Cc1ccncc1)C(=S)Nc1ccccc1 ?
G9a inh: inconclusive; Sfp PPTase inh: 7%; JMJD2A Tudor: inconclusive; HP1b chromo inh: -8%

How did CCN(CC)C(=O)C1CCCN(Cc2cccc(Oc3ccccc3)c2)C1 (stereo not drawn) do in these assays?
G9a inh: 28µM*; L3MBTL1 block: 4%; Sfp PPTase inh: 0%; JMJD2A Tudor: 22µM*; BAZ2B inh: -37%; HP1b chromo inh: 0%

What do the screens show for `CCC(=O)OCCNc1cc(SCCC(=O)OC)c2nonc2c1[N+](=O)[O-]`?
G9a inh: 13µM*; L3MBTL1 block: -8%; Sfp PPTase inh: -25%; JMJD2A Tudor: -16%[57.1 µM]; BAZ2B inh: -8%; HP1b chromo inh: 12%[57 µM]

Results for N#Cc1c(NC(=O)CSc2nc3c(c(C(F)(F)F)n2)CCc2ccccc2-3)sc2c1CCCC2 ?
G9a inh: 11µM*; L3MBTL1 block: 6%; Sfp PPTase inh: -20%; JMJD2A Tudor: -14%; BAZ2B inh: 9%; HP1b chromo inh: -9%

What do the screens show for `COCCNC(=O)C(c1ccc(C)o1)N(Cc1ccc(OC)cc1)C(=O)Cn1nnc2ccccc21` (stereo not drawn)?
G9a inh: -7%[59 µM]; L3MBTL1 block: 0%; Sfp PPTase inh: -1%; JMJD2A Tudor: 0%; BAZ2B inh: -25%; HP1b chromo inh: 33%

What do the screens show for `CC(=O)N[C@@H](CS)C(=O)O`?
G9a inh: inconclusive; L3MBTL1 block: -4%; Sfp PPTase inh: 35µM*!; JMJD2A Tudor: inconclusive; BAZ2B inh: 12%; HP1b chromo inh: 32%

Results for CCCCc1cc(=O)oc2c(C)c(OCc3nn[nH]n3)ccc12 ?
G9a inh: 50µM*; L3MBTL1 block: -7%; Sfp PPTase inh: -13%; JMJD2A Tudor: -20%; BAZ2B inh: -17%; HP1b chromo inh: 16%

How did COc1ccc(OC)c2sc(N(CCCN(C)C)C(=O)CCS(=O)(=O)c3ccccc3)nc12 do in these assays?
G9a inh: 20µM*; L3MBTL1 block: -11%; JMJD2A Tudor: -26%; BAZ2B inh: -27%; HP1b chromo inh: 10%

What do the screens show for `O=[N+]([O-])c1ccc(Cl)c(S(=O)(=O)Nc2ccc(-c3ccc(N4CCCC4)nn3)cc2)c1`?
G9a inh: 50µM*; L3MBTL1 block: 2%; JMJD2A Tudor: -34%; BAZ2B inh: -8%; HP1b chromo inh: 0%

What do the screens show for `Cc1ccn2c(NCc3ccccc3)c(-c3cccs3)nc2c1`?
G9a inh: -47%; L3MBTL1 block: -9%; Sfp PPTase inh: -21%; JMJD2A Tudor: inconclusive; BAZ2B inh: inconclusive; HP1b chromo inh: -2%

What do the screens show for `CSc1nc(=NC(C)=O)ss1`?
G9a inh: inconclusive; L3MBTL1 block: 3%[11.4 µM]; Sfp PPTase inh: 4.5µM*; JMJD2A Tudor: 32µM*; BAZ2B inh: inconclusive; HP1b chromo inh: inconclusive

How did COc1cccc(Nc2nnc(SCC(=O)N3CCOCC3)s2)c1 do in these assays?
G9a inh: 3%; L3MBTL1 block: 2%; Sfp PPTase inh: -1%; JMJD2A Tudor: -6%; BAZ2B inh: 10%; HP1b chromo inh: 7%

How did Cc1ccn2c(=O)nc(SCC(=O)Nc3ccc4c(c3)OCCO4)nc2c1 do in these assays?
G9a inh: 9%; L3MBTL1 block: inconclusive; JMJD2A Tudor: -7%; BAZ2B inh: 4%; HP1b chromo inh: 18%

How did CC(=O)CC[N+](C)(C)C do in these assays?
JMJD2A Tudor: -1%; HP1b chromo inh: 79µM*

Results for COc1ccc(Cl)cc1NS(=O)(=O)c1ccc2[nH]c3c(c2c1)CCCC3 ?
G9a inh: inconclusive; JMJD2A Tudor: inconclusive; BAZ2B inh: -37%; HP1b chromo inh: 0%

How did O=C(CSc1n[nH]c(-c2ccncc2)n1)Nc1ccccn1 do in these assays?
G9a inh: inconclusive; Sfp PPTase inh: -11%; JMJD2A Tudor: 56µM*; BAZ2B inh: inconclusive; HP1b chromo inh: 19%

Results for Cc1ccc(S(=O)(=O)N2[C@@H](c3ccc(Cl)c(Cl)c3)C(C(=O)O)=C[C@H]2CC2CCCC2)cc1 ?
L3MBTL1 block: -8%; JMJD2A Tudor: 89µM*; HP1b chromo inh: 12%

Results for Cc1nc(Nc2cnc(/C=C/c3cc(C(=O)Nc4cccc(C(F)(F)F)c4)ccc3C)cn2)cc(N2CCNCC2)n1 ?
G9a inh: 32µM*; L3MBTL1 block: -3%; Sfp PPTase inh: 50µM*; JMJD2A Tudor: inconclusive; BAZ2B inh: -38%; HP1b chromo inh: inconclusive

What do the screens show for `Cc1ccc(/C=c2\sc3nc(-c4ccccc4Br)nn3c2=O)o1`?
G9a inh: 3.5µM*; Sfp PPTase inh: inconclusive; JMJD2A Tudor: 50µM*; BAZ2B inh: 50µM*; HP1b chromo inh: 1%

How did Cc1nn(-c2ccccc2)c(OC(=O)c2ccc(F)cc2)c1S(=O)(=O)c1ccccc1 do in these assays?
G9a inh: inconclusive; JMJD2A Tudor: inconclusive; BAZ2B inh: inconclusive; HP1b chromo inh: 3%

How did O=C(NCc1ccc(F)cc1)n1cc(P(=S)(c2ccccc2)c2ccccc2)c2ccccc21 do in these assays?
JMJD2A Tudor: -17%
